From PubChem BioAssay (NCI)
This is part of a sample that, as a whole, favours compounds with a hit. Of some 83,000 tested, about 20% had one in any assay.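 Step 1: grow cells in 96-well plates. Step 2: add test compound at a single concentration. Step 3: incubate 48 h. Step 4: record percent growth.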 Unmarked numbers belong to inactive results. The source made the active and inactive calls. Rule for the calls: active = growth percent below 10; inactive = the rest.

Tests used:
Assay in all cases: NCI-60 one-dose screen, 48 h (100 = growth as untreated, 0 = no growth, -100 = all killed)
Conditions in all cases: 10 µM unless noted
SR leukemia = tested on: SR leukemia
RPMI-8226 leukemia = tested on: RPMI-8226 leukemia
OVCAR-8 ovarian = tested on: OVCAR-8 ovarian
OVCAR-5 ovarian = tested on: OVCAR-5 ovarian
OVCAR-4 ovarian = tested on: OVCAR-4 ovarian
SK-OV-3 ovarian = tested on: SK-OV-3 ovarian
IGROV1 ovarian = tested on: IGROV1 ovarian
HS 578T breast = tested on: HS 578T breast
NCI/ADR-RES ovarian = tested on: NCI/ADR-RES ovarian
T-47D breast = tested on: T-47D breast
BT-549 breast = tested on: BT-549 breast
MDA-MB-435 melanoma = tested on: MDA-MB-435 melanoma
SW-620 colon = tested on: SW-620 colon
MCF7 breast = tested on: MCF7 breast
HCT-116 colon = tested on: HCT-116 colon
KM12 colon = tested on: KM12 colon
OVCAR-3 ovarian = tested on: OVCAR-3 ovarian
HCC-2998 colon = tested on: HCC-2998 colon

| Compound | growth (SR leukemia) | growth (RPMI-8226 leukemia) [%] | growth (OVCAR-8 ovarian) [%] | growth (OVCAR-5 ovarian) [%] | growth (OVCAR-4 ovarian) | growth (SK-OV-3 ovarian) | growth (IGROV1 ovarian) | growth (HS 578T breast) [%] | growth (NCI/ADR-RES ovarian) [%] | growth (T-47D breast) [%] | growth (BT-549 breast) | growth (MDA-MB-435 melanoma) | growth (SW-620 colon) | growth (MCF7 breast) | growth (HCT-116 colon) | growth (KM12 colon) | growth (OVCAR-3 ovarian) | growth (HCC-2998 colon) |
| --- | --- | --- | --- | --- | --- | --- | --- | --- | --- | --- | --- | --- | --- | --- | --- | --- | --- | --- |
| NS(=O)(=O)c1ccc(CCN2C(=O)c3cc(Cl)c(Cl)cc3C2=O)cc1 | 96% | 104 | 106 | 108 | 104% | 113% | 107% | 108 | 105 | 98.4 | 109% | 108% | 110% | 98.6% | 100% | 100% | – | – |
| O=S(=O)(NCCCNc1nccc(-c2c(-c3cccc(F)c3)nc3sccn23)n1)c1cccc2ccccc12 | 62% | 44.9 | 38.5 | 80.9 | 40.2% | 65.8% | – | – | – | 18.4 | 65% | 22.6% | 42.1% | 37.4% | 32.4% | 26% | 68.7% | 16.3% |
| COCCCN1CC(O)=C(c2nc(-c3ccc(C)cc3)cs2)C1=N | 109% | – | 95.2 | 97.6 | 150% | 120% | 54.4% | 102 | 106 | 97.5 | 103% | – | 104% | 360% | 90.3% | 120% | 112% | 112% |
| O=[N+]([O-])c1cc(Br)c2cccc3c2c1CC3 | 93.3% | – | 97 | 99.4 | 104% | 114% | 111% | 130 | 114 | 101 | 114% | 113% | 107% | 89% | 106% | 109% | 108% | 103% |
| N=C1C(c2nc3ccccc3s2)=C(O)CN1c1cc(Cl)cc(Cl)c1 | 7.21% (active) | – | 67.2 | 87 | 131% | 99.4% | 52.5% | 52.7 | 78.9 | 97 | 71.3% | 41.6% | 54.8% | 148% | 46.5% | 64.7% | 87.2% | – |
| COc1ccc(C(=O)c2cc(C)c(OC)c(C)c2)c(OC)c1OC(=O)C(Cl)Cl | 16% | – | 10.1 | 45.2 | 46.7% | -2.06% (active) | 22.3% | 20.5 | – | 59.5 | 11.4% | -28.4% (active) | 20% | 12.4% | 1.56% (active) | 8.08% (active) | -4.52% (active) | 9.93% (active) |
| O=C(/C(=C\c1ccc([N+](=O)[O-])cc1)S(=O)Cc1ccc(F)cc1)c1ccc(F)cc1 (stereo not drawn) | 8.47% (active) | – | 29.3 | 40.4 | 45% | 103% | -19.1% (active) | 40.9 | – | 10.3 | 74.6% | 53.7% | -33.5% (active) | 16.4% | -20.5% (active) | 43.4% | 18.1% | 45.9% |
| CCN1Cc2nc3sc(C)c(C)c3c(=O)n2C=C1C | -9.23% (active) | – | 38.1 | 85.9 | 42.3% | 115% | 30.1% | 43.2 | 30.9 | 37.1 | -5.48% (active) | 48.1% | 15.6% | -41.8% (active) | -24.9% (active) | 14.5% | 46% | 81.2% |
| Cc1ccc(-n2cc(-c3ccccc3)c3c2N=NN2CCN=C32)cc1 | 86% | – | 107 | 101 | 97.2% | 104% | 88.5% | 100 | 102 | 93.5 | 125% | 101% | 92.5% | 98.7% | 95.8% | 102% | 106% | 111% |
| O=C(Nc1ccccc1C(=O)N/N=C(\c1ccccc1)c1ccccn1)c1ccc(F)cc1 | 14.4% | 29.1 | 17.1 | 41.7 | -5.03% (active) | 2.2% (active) | – | 59.9 | – | 12.7 | 16.1% | 29.5% | 30.2% | 12.7% | – | 26.6% | 18.1% | 32.5% |
| Oc1ccc(OCCOc2ccc(O)cc2)cc1 | 45.7% | 66.9 | 42.4 | 69.4 | – | 95.1% | 71.4% | 109 | 24.3 | 72.5 | 54.7% | 47.2% | 50.2% | 55.7% | 55.9% | 29.2% | 70.2% | 47.1% |
| COc1ccc(C(=O)C2C(C#N)C(C#N)C3C=Cc4ccccc4N32)cc1 (stereo not drawn) | 21.3% | – | 27.6 | 31.4 | 46.4% | 55.2% | 23.2% | 14.4 | – | 42.5 | 63.9% | – | 26.5% | 9.25% (active) | 15.9% | 6.36% (active) | -11.9% (active) | 33.6% |
| C#CCNC(=O)[C@]1(C)CC[C@]2(C)CC[C@@H]3C(=CC[C@H]4[C@@]3(C)CC[C@H]3C(C)(C)C(=O)CC[C@]43C)[C@@H]2C1 | 55.9% | – | 96.8 | 102 | 91.4% | 92.1% | 60.1% | 126 | 94.2 | 77.1 | 101% | 97.3% | 105% | 83.3% | 81% | 92.3% | 95.7% | 101% |
| Nc1c(C(=O)Nc2cccc3cnccc23)sc2nc3c(cc12)CN(Cc1ccccc1)CC3 | 95.5% | 99.7 | 106 | 105 | 105% | 111% | – | 104 | 112 | 102 | 100% | 108% | 104% | 96.5% | 100% | 102% | – | 115% |
| Nc1nc(Nc2ccccc2SSc2ccccc2Nc2nc(N)nc(-c3ccc(C(F)(F)F)cc3)n2)nc(-c2ccc(C(F)(F)F)cc2)n1 | -5.23% (active) | 43.6 | 56 | 104 | 82% | 104% | – | – | 56.4 | 41.7 | 75.6% | 74.9% | 80.4% | 52.2% | 51% | 44.8% | 80.5% | 93.1% |
| COc1ccccc1NS(=O)(=O)c1cccc(C(=O)Nc2ccc(Br)cc2)c1 | 50.4% | – | 57.6 | 68.9 | 35.3% | 44.1% | 46.6% | 73.8 | 27.6 | 21.2 | 37.2% | 35.3% | 55.1% | 32.5% | 37.9% | 34.6% | 45.8% | 57.5% |
| CCCCCN1C=C/C(=C\C(=O)N2CCCc3ccccc32)c2ccccc21 | 61.6% | – | 89.3 | 99.8 | 75.2% | 95% | 77.9% | 94.8 | 107 | 68.2 | 79.7% | 97% | 88.8% | 91% | 66.5% | 90.4% | 84.5% | 102% |
| COc1ccc(/C=C2\Oc3cc(OCCCCCN4CCCCC4)ccc3C2=O)cc1OC | -26.1% (active) | 76.1 | 83.3 | 95.9 | 48.1% | 104% | – | 93.8 | 84 | 72.4 | 69.4% | 99.2% | -61.3% (active) | 70.9% | -51.2% (active) | 80.4% | – | 94.7% |
| CCC(CC)NCC(C)(C)O | 93.4% | – | 99 | 108 | 105% | 110% | 98% | 107 | 106 | 123 | 106% | 108% | 107% | 97.9% | – | 104% | 119% | 92.2% |
